TbPYK inhibitor – T. brucei pyruvate kinase inhibition; Q57TT1; TbPYK enzyme, Kinase-Glo Plus ATP luminescence, 45 min; Potency, µM (series often up to 76.8 µM), for inactives: top-dose activity, negative = inhibition, most hits filed as inhibitors; 0.12% of 410,000 active; AID 624173; note: potency is the fitted concentration of half-maximal effect; % is set by controls: 0 for no effect and ±100 for the full control effect; nearly all actives have a fitted effect of over 50% in size
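Activity of T. brucei pyruvate kinase was followed by Kinase-Glo Plus luminescence after the enzyme reacted 45 min at room temperature with 130 uM ADP (final) and substrate. Test compounds were added before ADP at multiple concentrations.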
LmPK inhibitor – inhibitors of Leishmania mexicana pyruvate kinase. Q27686. purified LmPK, Kinase-Glo ATP luminescence, 1 h. Potency, µM (doses to about 57.5 µM), for inactives: at the top dose activity change, negative = inhibition, most hits filed as inhibitors. 0.37% of 290,000 active. AID 1721; note: potency is the fitted concentration of half-maximal effect; % is set by controls: 0 for no effect and ±100 for the full control effect
Target sequence (Q27686 whole entry, looked up): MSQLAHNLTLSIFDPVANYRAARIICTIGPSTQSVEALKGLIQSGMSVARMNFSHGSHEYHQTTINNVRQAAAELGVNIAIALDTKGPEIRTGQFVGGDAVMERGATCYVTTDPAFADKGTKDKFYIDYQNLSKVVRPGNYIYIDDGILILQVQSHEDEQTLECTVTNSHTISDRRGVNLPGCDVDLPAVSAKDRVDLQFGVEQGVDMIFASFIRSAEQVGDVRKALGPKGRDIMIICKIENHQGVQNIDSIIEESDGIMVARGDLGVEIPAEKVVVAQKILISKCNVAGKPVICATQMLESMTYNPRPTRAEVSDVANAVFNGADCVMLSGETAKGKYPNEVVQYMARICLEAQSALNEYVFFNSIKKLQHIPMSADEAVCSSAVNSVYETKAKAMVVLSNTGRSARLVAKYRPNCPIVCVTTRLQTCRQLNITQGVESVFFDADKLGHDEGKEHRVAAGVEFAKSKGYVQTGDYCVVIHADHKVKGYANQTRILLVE
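0.1 nM LmPK, 0.5 mM PEP, 0.1 mM ADP; 50 mM imidazole pH 7.2, 7 mM MgCl2, 50 mM KCl; 1 h RT. Kinase-Glo luminescence readout, normalized to no-enzyme (full inhibition) and uninhibited wells.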
Sm TGR block – inhibitors of Schistosoma mansoni thioredoxin glutathione reductase; purified TGR, DTNB reduction, TNB absorbance 405 nm; Potency, µM (doses to about 114 µM), inactives show at the top dose activity change, negative = inhibition, hits mostly inhibitors; 3% of 360,000 active; note: potency is the fitted concentration of half-maximal effect; % is set by controls: 0 for no effect and ±100 for the full control effect; nearly all actives have a fitted effect of over 60% in size
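Kinetic colorimetric format: TGR-catalysed, NADPH-driven DTNB reduction monitored via TNB absorbance. Enzyme dispensed at 20 nM; compound exposure 15 min at room temperature before reaction start.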
RE007 growth inh – less growth of the S. pombe RE007 Vpr strain; 0.21% of 360,000 active; Potency, µM (doses to about 92.2 µM), without a hit: top-dose activity change, negative = less growth, most hits filed as inhibitors; S. pombe RE007 Vpr strain, BacTiter-Glo ATP luminescence, 24 h; active = well fitted falling curve with a large enough effect; inconclusive = small, poorly fitted or top-dose-only effect; inactive = no such curve, though single readings can be large or run the other way; note: potency is the fitted concentration of half-maximal effect; % is set by controls: 0 for no effect and ±100 for the full control effect; nearly all actives have a fitted effect of over 50% in size
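Fission yeast strain RE007, carrying one chromosomally integrated HIV-1 vpr copy, was seeded at OD 0.01 in PMG+AL medium with 23 nL pinned compound. After 24 h at 30 °C and 99% humidity, viability was read by BacTiter-Glo luminescence.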
NS1 inh – inhibitors of influenza NS1 protein function; Potency, µM (series often up to 46.1 µM), for the others: top-dose activity, positive = more growth; 0.4% of 270,000 active; AID 2326; calls by dose curve; note: potency is the fitted concentration of half-maximal effect; actives are rising curves; nearly all actives have a fitted effect of over 50% in size
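S. cerevisiae expressing influenza A NS1, grown in glucose, washed, then diluted 1:100 into pH 6.0 -URA galactose medium with 23 nl compound. Growth recovery read as OD600; NS1-free strain serves as control.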
SARS PLpro yeast-1 – inhibitors of SARS-CoV papain-like protease in yeast; Potency, µM (highest dose often 32.9 µM), inactives show at the highest dose activity, positive = growth rescue, most hits filed as activators; 0.19% of 330,000 active; S. cerevisiae expressing SARS-CoV PLpro, growth rescue; AID 485353; calls by dose curve; note: potency is the fitted concentration of half-maximal effect; 0% is about no effect; nearly all actives have a fitted effect of over 55% in size
SARS PLpro yeast-2 – Inhibits SARS-CoV PLP in yeast, hit validation; yeast expressing SARS-CoV PLpro, growth phenotype rescue; 19% of 1,000 active; shares compounds with SARS PLpro yeast-1; calls only; call rule not given here
The depositor's hits bear a star; i = inactive; ? = inconclusive; nt = no result given; + = active, no number; [ ] = dose if it differs, or a comment. Shown are actives, neighbours in structure and some others; about 3.3% of the full set was active somewhere. Unless noted, calls come from the whole dose curve; as a rule, active = well fitted curve in the direction sought with a large enough effect; inconclusive = small, poorly fitted or top-dose-only effect, or another doubt; inactive = no such curve, though single readings can be large; an effect the other way counts as inactive or inconclusive.

SMILES	TbPYK inhibitor	LmPK inhibitor	Sm TGR block	RE007 growth inh	NS1 inh	SARS PLpro yeast-1	SARS PLpro yeast-2
O=c1c2ccccc2ncn1CCCSc1ccccc1	-2%	-4%	14%	-10%	-44%	?	i
N#CC1=C(N)Oc2c(c(=O)oc3ccccc23)C1c1cccnc1 (configuration not stated)	-4%	-1%	0%	5%	-7%	?	i
Cc1cccc(NC(=O)COC(=O)CNC(=O)C2CCCCC2)c1	-1%	5%	0%	-3%	2%	?	i
COc1ccc(-c2nn(C)c3sc(C(=O)Nc4cc(OC)c(OC)c(OC)c4)cc23)cc1OC	7%	nt	-6%	nt	nt	nt	nt
C[C@H]1Cc2c(COc3ccccc3)nc3c(c2CO1)CN(C(=O)c1cccnc1)CC3	nt	-5%[11.5 µM]	nt	nt	nt	nt	nt
COC(=O)Cn1c(CN2CCOCC2)nc2c1c(=O)n(C)c(=O)n2C	2%	-3%	0%	4%	0%	?	i
O=c1cccc2n1CC1CC2CN(Cc2ccc3c(c2)OCO3)C1 (configuration not stated)	5%	2%	-24%	11%	-2%	?	?
NC(=S)N/N=C/c1ccccc1OCc1cccc(Cl)c1	-3%	-1%	4%	2%	6%	16µM*	?
Cc1cc(C)c(NC(=O)CCC(=O)N2Cc3ccccc3Oc3ncccc32)c(C)c1	3%	nt	-1%	nt	nt	nt	nt
COc1ccc(C)cc1Nc1cc(C)nc(C)n1	6%	nt	-2%	nt	nt	nt	nt
Cc1cc(C)cc(NC(=O)C(=O)NCc2ccccn2)c1	-9%	-4%	9%	-4%	1%	?	i
COc1cccc(OCCSc2nc(N)cc(N)n2)c1	1%	-17%	-3%	-9%	-105%	nt	i
CCc1nc(N2CCN(C(=O)c3ccco3)CC2)c(C#N)c2c1COC(C)(C)C2	-1%	8%	0%	12%	9%	-9%	nt
CC(=O)O[C@@H]1[C@@]2(C)O[C@H]2CC[C@]23O[C@H]2[C@H](OC3=O)C2=C(C)C(=O)O[C@@]21O	5%	0%	-28%	60%	11%	?	i
Cc1ccccc1Cc1c(C)nc2nc(SCC(=O)NC(C)c3ccccc3)nn2c1C (configuration not stated)	3%	nt	-3%	nt	nt	nt	nt
N#CN(CC(N)=O)c1nc(N2CCCCC2)nc(N2CCCCC2)n1	4%	-1%	2%	0%	2%	?	i
CCOc1cc(CNCCc2ccccc2)ccc1OCC(=O)NC(C)(C)C	-20%	3%	4%	-3%	1%	18µM*	i
CC(/C=N/n1c(-c2ccc(C)cc2)n[nH]c1=S)=C\c1ccco1	-11%	-6%	-25%	-13%	17%	2%	nt
CCOC(=O)C1CCCCN1S(=O)(=O)c1csc(C(N)=O)c1 (configuration not stated)	5%	nt	-11%	nt	nt	nt	nt
CC(=O)NC(CC(=O)Nc1ccc(S(=O)(=O)NC2=NCCCCC2)cc1)c1ccccc1 (configuration not stated)	0%	nt	-7%	3%	nt	?	i
Cn1ncc2c(NNC(=O)c3ccc(Cl)cc3Cl)ncnc21	-13%	5%	-3%	20%	-6%	?	i
Cc1cc(C(=O)N/N=C/c2cc(N=Nc3ccccc3)ccc2O)n[nH]1	13%	-1%	-4%	-3%	-4%	7.9µM*	i
Cc1ccc(SCCCCN2C(=O)NC(C)(C)C2=O)cc1	-1%	5%	-14%	-1%	-5%	?	i
Cc1nn(C)c(C)c1/C=C1/CC2C3CC=C4CC(O)CCC4(C)C3CCC2(C)C1=O (configuration not stated)	1%	3%	-8%	23%	-15%	13µM*	i
CCOC(=O)c1ccc(NC(=O)C2CCN(C(=O)c3ccc(OC)c(OC)c3)CC2)cc1	1%	-7%	1%	17%	0%	?	i
SMILES	TbPYK inhibitor	LmPK inhibitor	Sm TGR block	RE007 growth inh	NS1 inh	SARS PLpro yeast-1	SARS PLpro yeast-2
O=C(CC(=O)c1ccccc1)Nc1cccnc1	-1%	-7%	-8%	-22%	16%	17%	nt
Cc1ccc(CN(C)C(=O)C2CCC(=O)N(CCc3ccccc3)C2)o1 (configuration not stated)	?	-5%	13µM*	-11%	14%	?	i
COc1ccc(C(=O)N/N=C/c2ccc(N3CCOCC3)s2)cc1OC	-1%	nt	-29%	-15%	nt	1%	nt
CCOc1ncccc1C(=O)OCC(=O)Nc1ccc2c(c1)CCC2	9%	nt	nt	3%	nt	?	i
Cc1ccc(C(=O)Nc2ccc3ccccc3n2)cc1	8%	-17%	0%	-21%	-1%	10%	nt
C=CCC(CC=C)(CNC(=O)C(=O)Nc1ccc(C)cc1)c1ccccc1	2%	nt	-1%	nt	nt	nt	nt
CC1(C)CC(=O)C2=C(C1)OC1=C(C(=O)CC(C)(C)C1)C2c1ccc(O)c([N+](=O)[O-])c1	-1%	7%	-4%	16%	nt	-1%	nt
CC1CC(=O)C2=C(C1)Nc1ncnn1C2c1ccccc1 (configuration not stated)	1%	7%	17%	20%	-8%	14%	nt
O=C(Nc1ccc(S(=O)(=O)N2CCCCC2c2cccnc2)cc1)c1ccc(F)cc1 (configuration not stated)	3%	nt	2%	nt	nt	nt	nt
CC(=O)Nc1ccc(S(=O)(=O)N(C)CC(=O)OCC(=O)NC(C)C23CC4CC(CC(C4)C2)C3)cc1 (configuration not stated)	3%	0%	-3%	2%	-9%	?	i
COc1ccccc1Nc1nc(N)nc(CSC(=S)N2CCC(C)CC2)n1	-1%	4%	3%	11%	?	16µM*	i
Cc1ccc(S(=O)(=O)c2nc(Nc3ccccc3)sc2Cl)cc1	-14%	-1%	-20%	0%	-2%	-94%	nt
CCC1(CC)C(=O)N(C)C(=O)NC1=Nc1ccc(OC)cc1	-7%	11%	-6%	-1%	7%	1.8µM*	i
Cc1nn(CC(=O)NC2(C)CCS(=O)(=O)C2)c(C)c1S(=O)(=O)N(C)C (configuration not stated)	6%	nt	nt	-1%	nt	?	i
Cc1[nH]c(=S)sc1Cc1ccc(Cl)c(Cl)c1	nt	-8%	0%	nt	11%	?	+
O=C(N/N=C/c1ccccc1O)c1cccc(C(F)(F)F)c1	-20%	3%	2%	9%	3%	?	i
CC(C)C[C@H]1CN=C(N(C)C)N1CCCCc1ccccc1	6%	nt	1%	-7%	nt	6.3µM*	i
Cc1ccc(C2(C)NC(=O)N(CC(=O)NCc3cccs3)C2=O)cc1 (configuration not stated)	-11%	-1%	4%	-22%	21%	?	i

Screening data: PubChem, National Center for Advancing Translational Sciences (NCATS)
